Vif inh – HIV Vif inhibition; HEK293T cells, Vif self-association by quenched fluorescence, imaging, 24 h; inhibition, % at 7.49 µM; actives 0.35% (n = 340,000); AID 602346; in the data active = inhibition above about 50%, passing the limit was not always enough; inconclusive = no clear call, values can overlap the other calls; inactive = below about 31%
DSG3 Ab inh – inhibitors of pemphigus antibody binding to human desmoglein-3 | actives 0.48% (n = 310,000) | binding (percent of control), % at 10 µM | DSG3-coupled beads, scFv-anti-DSG3-GFP binding, flow cytometry; stronger effect = lower value | AID 588358;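 active = binding more than 3 SD below its plate's average and above zero; inconclusive = below that plate limit but binding exactly zero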;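 also: hits lower antibody fragment binding to DSG3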
ATG4B inhibitor – ATG4B (human) cysteine protease inhibition. ATG4B cleavage of LC3-PLA2, NBD-HPC fluorescence, 1 h. inhibition, % at 8.33 µM. actives 0.51% (n = 340,000). AID 504462. Q9Y4P1; in the data active = inhibition above about 40%
NSD2 inh – NSD2 (human) methyltransferase inhibition. O96028. NSD2 peptide methylation, AlphaScreen, 120 min. inhibition, % at 12.5 µM. actives 0.54% (n = 310,000). AID 743445; in the data active = inhibition above about 50%
Target sequence (O96028 whole entry, looked up): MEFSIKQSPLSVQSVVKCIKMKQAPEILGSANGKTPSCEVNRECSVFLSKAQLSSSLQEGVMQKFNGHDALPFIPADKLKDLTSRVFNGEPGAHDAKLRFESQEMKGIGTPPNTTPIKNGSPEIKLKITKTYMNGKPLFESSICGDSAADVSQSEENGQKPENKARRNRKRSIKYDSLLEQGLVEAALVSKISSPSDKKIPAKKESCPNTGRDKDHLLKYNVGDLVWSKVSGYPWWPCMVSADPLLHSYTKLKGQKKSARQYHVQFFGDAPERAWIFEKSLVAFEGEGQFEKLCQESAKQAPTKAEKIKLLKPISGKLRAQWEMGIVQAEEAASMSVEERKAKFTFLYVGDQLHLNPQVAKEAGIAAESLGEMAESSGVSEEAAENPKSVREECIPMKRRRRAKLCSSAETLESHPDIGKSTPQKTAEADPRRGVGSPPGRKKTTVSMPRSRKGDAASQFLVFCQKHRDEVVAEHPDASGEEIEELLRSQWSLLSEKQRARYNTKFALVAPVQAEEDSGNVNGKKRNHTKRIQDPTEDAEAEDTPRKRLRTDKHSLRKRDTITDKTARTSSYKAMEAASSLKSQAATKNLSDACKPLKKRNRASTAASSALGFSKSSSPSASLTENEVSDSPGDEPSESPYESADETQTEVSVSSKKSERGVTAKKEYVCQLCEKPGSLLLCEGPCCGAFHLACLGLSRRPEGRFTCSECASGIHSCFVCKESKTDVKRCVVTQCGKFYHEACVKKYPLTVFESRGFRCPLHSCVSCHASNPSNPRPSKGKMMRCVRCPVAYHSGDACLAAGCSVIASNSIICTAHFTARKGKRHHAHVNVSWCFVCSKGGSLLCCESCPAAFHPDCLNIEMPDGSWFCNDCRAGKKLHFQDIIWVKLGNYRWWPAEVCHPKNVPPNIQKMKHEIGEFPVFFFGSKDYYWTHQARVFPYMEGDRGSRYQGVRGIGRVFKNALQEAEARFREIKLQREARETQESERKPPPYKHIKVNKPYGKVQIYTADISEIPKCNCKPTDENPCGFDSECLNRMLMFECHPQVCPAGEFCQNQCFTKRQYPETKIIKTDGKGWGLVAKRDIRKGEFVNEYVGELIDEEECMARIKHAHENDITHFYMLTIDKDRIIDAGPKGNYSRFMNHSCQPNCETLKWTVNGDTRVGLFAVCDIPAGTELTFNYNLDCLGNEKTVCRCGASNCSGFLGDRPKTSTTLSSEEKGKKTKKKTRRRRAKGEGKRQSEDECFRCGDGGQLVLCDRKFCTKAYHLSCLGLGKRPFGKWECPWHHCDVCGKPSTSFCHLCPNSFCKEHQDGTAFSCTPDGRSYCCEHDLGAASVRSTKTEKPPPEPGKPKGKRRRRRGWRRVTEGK
Glyco luc inh – blocks N-linked glycosylation in D54 reporter cells; actives 0.23% (n = 360,000); AID 588692; reporter increase, % at 12.5 µM; D54 ERlucT glycosylation luciferase reporter, 24 h; percent of 100 nM tunicamycin response;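 active = mean luciferase reporter signal, scaled so untreated is 0 and the glycosylation-blocking control 100, at or above a set limit in every replicate; inconclusive = mean reaches the limit but not every replicate does; inactive = mean below the limit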;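 also: luciferase carries N-glycosylation sites so blocking glycosylation raises the light; 0% = median of neutral control wells and 100% = median of 100 nM tunicamycin wells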
CaV13 ICDI inh – Disruptors of the CACNA1D IQ motif to Ca2+-dependent inactivation inhibitor domain association, primary screening, Förster resonance energy transfer in intact living …. HEK cells, CFP/YFP FRET ICDI-IQ, plate reader, 10 min; percent FRET-ratio fall versus neutral wells. inhibition, % at 12.3 µM. actives 0.098% (n = 340,000). AID 743397;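 active = mean replicate inhibition of at least 30% and at least 1% of replicates passing that level; inconclusive = only one of the two criteria is met; inactive = neither criterion is met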;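 also: 0% = median of the neutral control wells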
AlphaScreen art – AlphaScreen assay artifact in NSD2 counter-screen | shares compounds with NSD2 inh | AlphaScreen artifact counterscreen, preloaded methylated H4 peptide | AC35, µM (top dose mostly 10 µM), for the others: at the top dose activity change, negative = signal loss | actives 9.4% (n = 1,500); call rule not given here
An asterisk follows results filed as active; ? = inconclusive; . = no result given. Hits are enriched below; roughly 1.9% of the tested compounds scored in any of these assays.

SMILES | Vif inh | DSG3 Ab inh | ATG4B inhibitor | NSD2 inh | Glyco luc inh | CaV13 ICDI inh | AlphaScreen art
NS(=O)(=O)c1ccc(S(=O)(=O)N2CCN(C3CCCC3)CC2)cc1 | 6 | 121 | -4 | 118* | -3 | -7 | -1%
O=C(COC(=O)c1ccccc1F)NC1CC1 | 3 | 103 | 3 | 52* | 5 | -4 | 2%
CC1OC(Nc2cccc3ccccc23)C(O)C(O)C1O (stereo not drawn) | 1 | 89 | -8 | 65* | 6 | -10 | -2%
Cc1oc(-c2cccs2)nc1CN1CCN(C2CCCC2)C(CCO)C1 (stereo not drawn) | 2 | 113 | -9 | 52* | 0 | -2 | -2%
O=C1c2ccc(Oc3ccc4c(c3)C(=O)N(CCCO)C4=O)cc2C(=O)N1CCCO | -1 | . | -7 | 0 | -1 | -7 | .
CCCn1c(C)nc2c(c1=O)c1nc3ccccc3nc1n2-c1ccccc1 | 11 | 88* | 5 | 54* | 2 | -5 | 1%
C=CCSc1nnc(-c2ccc(Cl)cc2Cl)o1 | -3 | 97 | -3 | 68* | -13 | -5 | 11%
FC(F)Oc1ccc(NC(=S)NCc2ccccc2)cc1 | -6 | 97 | 25 | 0 | -2 | -5 | .
O=C(CNc1ccc(F)cc1)N/N=C1\CCc2ccccc21 | 6 | 110 | -2 | 7 | 0 | 3 | .
COCCNC(=O)c1cc2c(=O)n3cccc(C)c3nc2n1C | 0 | 98 | -10 | . | 4 | -3 | .
CCCC(=O)Nc1ccc(C(=O)O)cc1NC(=O)CCC | -3 | 97 | -7 | 72* | 4 | -4 | -2%
O=c1[nH]c(CSc2nc(-c3ccccc3)cs2)nc2ccccc12 | . | 103 | -2 | -1 | 0 | -4 | .
O=S(Cc1ccc(Cl)cc1)CC(O)(c1ccccc1)c1ccccc1 (stereo not drawn) | -2 | 96 | 6 | -1 | 13 | . | .
O=C(c1cccc(C(F)(F)F)c1)N1CCN(CCc2ccccc2)CC1 | . | 103 | -5 | -2 | . | -6 | .
COc1ccc(-c2nnn(-c3ccc(Cl)cc3Cl)c2N)cc1 | -7 | . | 4 | 1 | -2 | -5 | .
S=C(Nc1ccc2nsnc2c1)N1CCCCC1 | -5 | 97 | 3 | 61* | 0 | -6 | 9%
COc1ccc(-n2c(C)ccc2-c2ccccc2)cn1 | 15 | 104 | 7 | 58* | -1 | -4 | -2%
O=C(COc1ccc(F)cc1Cl)Nc1cc(S(=O)(=O)N2CCOCC2)ccc1N1CCCCC1 | -15 | 110 | -9 | -6 | -8 | . | .
Cc1cc(NC(=O)CSc2nc3c(c(=O)n2-c2ccc(Cl)cc2)SCC3)no1 | -5 | 85 | 12 | 2 | 5 | -5 | .
O=C(Nc1ccc([N+](=O)[O-])cc1)c1ccccc1F | -1 | 108 | 3 | -1 | -1 | 17 | .
O=C1Nc2ccc(S(=O)(=O)NCc3ccco3)c3cccc1c23 | -1 | 97 | -11 | 135* | 0 | . | -2%
CN(CCc1ccccc1)C(=O)c1ccc(NC(=O)Cc2ccc(NC(=O)C3CCCN(C(=O)C4CCCCC4)C3)cc2)cc1 (stereo not drawn) | -7 | 103 | -2 | . | 1 | -8 | .
C=CCNC1=C(Cl)C(=O)c2ccccc2C1=O | -4 | 115 | -2 | 92* | -1 | -3 | -16%
O=C(O)c1ccc(CSc2n[nH]c(-c3ccco3)n2)cc1 | 3 | 105 | 11 | 108* | 1 | -4 | -5%
CCOc1ccc(S(=O)(=O)N2CCCC(C(=O)NCCN3CCOCC3)C2)cc1Cl (stereo not drawn) | 6 | 98 | -2 | 83* | 3 | -7 | 1%
SMILES | Vif inh | DSG3 Ab inh | ATG4B inhibitor | NSD2 inh | Glyco luc inh | CaV13 ICDI inh | AlphaScreen art
O=C1CCc2cc(S(=O)(=O)NCc3ccccc3Cl)ccc2N1 | -4 | . | 1 | -7 | 1 | -4 | .
O=C(O)C(c1ccccc1)N1C(=O)/C(=C\c2ccc(O)c(O)c2)SC1=S (stereo not drawn) | 9 | 93 | 10 | 105* | -1 | -4 | 7.6µM*
CCn1cc(C(=O)NCCC(=O)NCCCO)c(=O)c2cc3c(cc21)OCO3 | 3 | 106 | -8 | . | 2 | -3 | .
COc1cc(Cl)cc(C(c2c(C(=O)O)[nH]c3ccccc23)c2c(C(=O)O)[nH]c3ccccc23)c1O | -10 | 108 | 10 | 9 | 0 | -1 | .
COc1cc(/C=N/n2c(C)nnc2C)cc(OC)c1OC | 8 | 104 | -9 | 83* | 0 | -2 | -2%
OCCNC(=S)Nc1ccc2nsnc2c1 | 28 | 104 | -4 | 96* | 0 | -22 | -3%
CCc1ccc(N2CN=c3s/c(=C\c4ccccc4)c(=O)n3C2)cc1 | -4 | 107 | -4 | 61* | 1 | -15 | 3%
CCNCCC(=O)N1c2ccccc2Sc2ccc(C(F)(F)F)cc21 | -3 | 113 | 2 | 78* | -1 | -19 | -7%
Nc1cccc2cnccc12 | 4 | 102 | -7 | 107* | 9 | -3 | -5%
O=C(NNc1c2ccccc2nc2ccccc12)c1ccc(Cl)cc1 | -1 | 96 | 1 | 5 | -3 | -5 | .
O=C1c2ccccc2C(=O)c2c1cccc2-n1nnc2ccccc21 | -6 | 94 | -3 | -1 | 0 | -5 | .
Cc1ccc(Cl)c(OCC(=O)Nc2cc(S(=O)(=O)N3CCOCC3)ccc2N2CCCC2)c1 | . | 96 | -11 | 73* | 1 | -3 | -4%
Cn1c(Cn2c(=O)sc3ccccc32)nnc1SCC(=O)Nc1cccc(F)c1 | -3 | 107 | -2 | . | -2 | -7 | .
C=CCn1c(-c2ccc(OC)cc2)nc2nc3ccccc3nc21 | 0 | 97 | -3 | 67* | 1 | -5 | 1%
O=C(O)Cn1cc(/C=N/NC(=O)c2cc3cc(Br)ccc3o2)c2ccccc21 | 14 | 93 | -3 | 20 | 1 | -3 | .
COc1ccccc1C(c1nnnn1Cc1ccccc1)N1CCN(C2CCCC2)CC1 (stereo not drawn) | -2 | . | -6 | -6 | -2 | -2 | .
Cc1cccc(C(C)C)c1NC(=O)CSc1ncnc2[nH]ncc12 | -3 | . | 3 | -1 | -1 | -6 | .
Nn1cnnc1N/N=C/c1ccc(Cl)c([N+](=O)[O-])c1 | -1 | 101 | -1 | 116* | 7 | 1 | -3%
CCOC(=O)c1c2c(n(Cc3ccccc3)c1C)C(=O)C(=O)c1ccccc1-2 | 2 | 91 | 20 | 63* | -23 | -5 | 9.3µM*
Cc1ccc(C(=O)N2CCN(c3ccccc3F)CC2)cc1NC1=NC2CS(=O)(=O)CC2S1 (stereo not drawn) | -6 | 94 | -2 | -2 | 2 | -2 | .

Compound activity (PubChem)
